Source: the supplement of paper PMC6555819

What was measured:
Test in all cases: PBM binding z-score (relative to random genomic background probes); higher = stronger binding; sequences stand for … in GC…GCGATTGACAGCGTAGAATGAAGG
[1] = tested on: RARb homodimer (NR concentration 270 nM)
Procedure, shortened: (§1)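 Regression normalization was applied to scanned fluorescence from custom Agilent 4×180K protein-binding microarrays. Before scanning, arrays were incubated 1 h with ligand-free nuclear receptor dimers, and binding was detected with antibodies against each partner (one per run). Binding z-scores use the random background probes as reference.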

[2] = tested on: RARg:RXRa (NR concentration 270 nM, RXRa partner concentration 90 nM)
Procedure, shortened: as §1

[3] = tested on: RARg homodimer (NR concentration 270 nM)
Procedure, shortened: as §1

[4] = tested on: RXRa DBDmut IVT, anti-RXR (DBD mutation: RXRa K156A/R161A, NR concentration 90 nM)
Procedure, shortened: as §1

[5] = tested on: RXRa homodimer (NR concentration 180 nM)
Procedure, shortened: as §1

[6] = tested on: THRa:RXRa (NR concentration 90 nM, RXRa partner concentration 90 nM)
Procedure, shortened: as §1

[7] = tested on: THRa homodimer (NR concentration 90 nM)
Procedure, shortened: as §1

[8] = tested on: VDR homodimer (NR concentration 270 nM)
Procedure, shortened: as §1

Row | Sequence | PBM binding z-score [1] | PBM binding z-score [2] | PBM binding z-score [3] | PBM binding z-score [4] | PBM binding z-score [5] | PBM binding z-score [6] | PBM binding z-score [7] | PBM binding z-score [8]
1 | ATCGCTAGGTAAAGTTCAGTGAAAGATCGATAGA | 2.03 | 1.75 | 1.86 | 0.79 | 1.03 | 0.617 | -0.888 | 1.49
2 | CCTAGTTGGTCAAGGTCAAACACGCTATAGGTAC | 4.29 | 4.69 | 4.37 | 2.71 | 4.76 | 4.07 | 3.39 | 4.52
3 | TCTCTTAGTTGAAGGGCAACCGACGAGTCCGTTT | 1.22 | 0.587 | 0.371 | 1.52 | 0.71 | 0.283 | 0.0407 | 1.24
4 | CGTCCAAGGTCAAGGTCAGTAAAAGAGACTCGAA | 4.79 | 6.66 | 7.87 | 3.57 | 6.53 | 4 | 3.52 | 3.34
5 | GTACCAAGGTGAATAGGTCGCTGATGAGTAGGCG | 1.69 | 2.65 | 1.53 | -0.316 | 1.66 | 1.59 | 0.0254 | -0.0986
6 | TCATATAGGTAAACACGTGAAAGTCCGTAAGTTA | 0.112 | 0.245 | 0.371 | 1.31 | 0.661 | 0.0438 | 0.238 | 0.164
7 | ACTAGTTGGTCAGGTGAGGTCACACACAATTCGG | 4.31 | 4.16 | 4.17 | 1.23 | 4.21 | 4.85 | 5.01 | 4.61
8 | CCTAGCAGGCCAATATGGGTCACTCAAGGCTTGA | 2.09 | 1.38 | 1.31 | -0.181 | 1.36 | 2.5 | -0.509 | -0.211
9 | AGAATGCGGTTACCAAAGATCAGGGAAACGCTTG | -0.737 | 0.095 | 0.185 | -0.735 | 0.309 | -0.323 | -1.27 | -1.02
10 | TATACAGGGTCAAAGGCCAGACTACGAATGTCGA | 3.59 | 5.73 | 5.23 | 3.01 | 6.99 | 3.6 | 0.88 | 2.33
11 | TGCATGAGGTTAAAGATCAGGGAACGTGGCGTCG | 1.02 | 2.55 | 1.33 | 1.43 | 3.68 | 2.71 | 0.949 | 1.11
12 | ATGGAAAGGTCGACGAGGTGAGTATACACCGTTT | 3.01 | 4.09 | 4.05 | 0.942 | 4.19 | 3.7 | 0.967 | 0.927
13 | TCATATACGTAAACAGGTGAAAGTCCGTAAGTTA | 0.865 | 0.708 | 0.405 | 1.91 | 0.88 | 0.985 | 0.342 | 0.357
14 | TCTTGTAGGTCAACAGGAGGTTAAGAAAGATCGA | 3.98 | 6.27 | 5.18 | 1.42 | 4.53 | 3.41 | 0.603 | 0.658
15 | CCTAGCAGGCCAGGGTGACTCAAGCATTTCGCTT | 0.018 | -0.0591 | -0.113 | -0.702 | -0.00102 | 0.244 | -0.395 | -0.814
16 | TGAATGAGGTTAAAGATCAGGGTACGTGGCGTCG | 1.27 | 2.36 | 1.42 | 1.41 | 3.5 | 2.78 | 0.878 | 1.25
17 | CCTAGCAGGCCAATCTGGGCCACTCAAGGCTTGA | -0.384 | -0.481 | -0.168 | -0.177 | -0.923 | 1.24 | -0.893 | -1.12

Row | Sequence | PBM binding z-score [1] | PBM binding z-score [2] | PBM binding z-score [3] | PBM binding z-score [4] | PBM binding z-score [5] | PBM binding z-score [6] | PBM binding z-score [7] | PBM binding z-score [8]
18 | GCTCGAAGGACAAGGTCAGAGCTTTGTCCGTAGA | 3.06 | 3.15 | 3.49 | 0.0106 | 2.51 | 2.65 | 0.93 | 0.387
19 | CAAACTAGGTCAAGAGGTGAAAGTCCGCTTCCCG | 4.18 | 5.62 | 5.36 | 1.5 | 4.52 | 3.58 | 1.67 | 0.973
20 | TCTGCTAGGTCAACGATGGTCAACTAATCTGCTA | 3.58 | 4.12 | 5.25 | 1.32 | 2.75 | 3.24 | 1.05 | 0.125
21 | TAGCCTAGGTCACGCGGGCCAGTATAGTGTCGGC | 3.49 | 5.13 | 5.55 | 0.633 | 4.2 | 3.74 | 1.61 | 0.563
22 | CCTCGGAGGACAACAGGAGCTCAGAGCTGCCAGA | -0.211 | 0.18 | 0.813 | 0.0828 | -0.62 | 0.178 | -0.484 | -0.365
23 | ACTAGCAGGCCAAGTTTGGGTCACTCAAACAAAG | 2.42 | 2.46 | 1.72 | -0.26 | 0.865 | 2.54 | 0.952 | 0.495
24 | GCTAGCAGGCTATTTGGGTCACTCAATGACGGGC | 1.63 | 0.682 | 0.795 | -0.21 | 0.76 | 1.81 | 0.905 | -0.158
25 | CCAGACATGTGAGAAGGTAACTCAGCCTCGATTA | 0.158 | -0.0792 | 0.231 | 0.753 | 0.09 | -0.0389 | 0.447 | 0.382
26 | AGAACGAGGGCACACTGAGTTGATAGCAGAGTAG | 1.02 | 1.64 | 1.91 | 2.1 | 1.24 | 1.72 | 0.167 | 1.78
27 | CCTAGTTGGTCAGGAGTTCACACACCGGATATGA | 3.04 | 3.12 | 2.47 | 2.09 | 2.32 | 1.5 | 1.07 | 4.81
28 | GGAACGAGGGCAAGCTGATAGCAGAGTTTGATGG | 0.957 | 1.17 | 1.95 | 1.68 | 0.6 | 0.878 | -0.593 | 1.03
29 | AGAATGAGGTTATACGTAGATCAGGGCAGAAAGT | 1.33 | 1.72 | 1.08 | 1.89 | 2.36 | 2.43 | 1.05 | 1.47
30 | CCAGACAGATGAAAGGTAACTCAGTCTGGTACGC | 0.123 | 0.253 | 0.272 | -0.0479 | 0.612 | 0.108 | -0.299 | 0.123
31 | TGTCAAAGTTCAAAGGTAACGTCAGTATCCACAC | 4.03 | 6.26 | 5.87 | 4.29 | 6.96 | 3.51 | -0.193 | 4.08
32 | ACTCGGAGGACAAAGGTCGGAGCTACGCCAGTGA | 2.12 | 3.28 | 1.75 | 0.784 | 2.2 | 1.98 | 0.0146 | 0.22
33 | TCATATAGGTAACTGCTAGGTGAAAGTCCGATCT | 0.607 | 0.501 | 0.315 | 1.53 | 0.853 | 1.43 | 0.668 | 0.0262
34 | TCTTATAGGTAAATGCTAGGTGAAAGTCCGATCT | 0.569 | 0.602 | 0.586 | 1.88 | 0.669 | 1.52 | 0.924 | 0.694
